Source: PubChem BioAssay AID2242 (National Center for Advancing Translational Sciences (NCATS), 2010)
Among all 200,000 compounds or so, about 720 (0.36%) were called active. Another 8% or so got no clear call; they are omitted. Calls follow the shape of the dose curve; as a rule, active = well fitted activation curve with a large enough effect; inconclusive = small, poorly fitted or top-dose-only effect, or effect the other way, or another doubt; inactive = flat fitted curve, though single readings scatter. The list shows a part of the results.

The compounds below were run against Lysosomal alpha-glucosidase (Homo sapiens) (UniProt P10253) (assay: qHTS Assay for Activators of Human alpha-Glucosidase as a Potential Chaperone Treatment of Pompe Disease). Details: purified enzyme, 4-MU-alpha-glucoside fluorescence, 20 min; series mostly up to 76.9 µM.
How it was run: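 Fluorogenic assay, 4 nM enzyme, 400 uM 4-methylumbelliferyl-[…], pH 5.0 citrate/phosphate buffer with 0.005% Tween-20, compounds up to 77 uM, 20 min at room temperature. NaOH/glycine stop, Ex 365/Em 440 nm; AC50 from Hill fits.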
Also: nearly all actives have a fitted effect of over 80% in size.
Potency is read from the fitted curve at half-maximal effect.

Potency, active:
N#Cc1cnn2c3c(cnc12)C(=O)N1CCc2ccccc2C1C3 (stereo not given) 3.98 µM
CCCCc1c(C)c(C#N)c2[nH]c3ccccc3n2c1=O 22.4 µM
Cc1cc(=O)oc2cc3c(cc12)OCCN3 35.5 µM
Cc1c2c(n3c(nc4ccccc43)c1C#N)N(CCN1CCOCC1)CC2 5.62 µM
Cc1cc(-n2c(=O)c(C#N)cc3c(=O)n4ccccc4nc32)no1 35.5 µM
CCOC(=O)c1cc2ccc(OC(=O)c3ccco3)cc2oc1=O 35.5 µM
Cc1oc2cc(O)ccc2c(=O)c1Oc1ccc2ccccc2c1 39.8 µM
CN(C)CCNc1oc(/C=C/c2ccccc2)nc1C#N 35.5 µM
COC(=O)C1=C(C)NC2=C(C(=O)CC(C)(C)C2)C1c1ccccn1 (stereo not given) 35.5 µM
Cc1cccn2c(=O)c3cc(C#N)c(=O)n(CC4CCCO4)c3nc12 (stereo not given) 10 µM
c1ccc(C[n+]2cccc3c4ccccc4ccc32)cc1 39.8 µM
Cc1c(Cc2ccccc2)c(=O)oc2c(CN(C)C)c(O)c(Cl)cc12 35.5 µM
CCCc1cc(=O)n2c([nH]c3ccccc32)c1C#N 39.8 µM
Cc1cc(C(F)(F)F)c(C#N)c(=O)[nH]1 31.6 µM
Cc1c(-c2cccc(NC(=O)c3cccs3)c2)nc2ncccn12 31.6 µM
Cc1csc2ncc(C(=O)Nc3ccon3)c(=O)n12 35.5 µM
COCCNC(=O)c1c(N)n(CCCn2ccnc2)c2nc3ccccc3nc12 35.5 µM
Cc1cc(=O)oc2cc(OC(=O)c3ccccc3)ccc12 25.1 µM
O=c1oc2c(CN3CCN(CCO)CC3)c(O)ccc2cc1-c1ccccn1 31.6 µM
Cc1ccc2nc3c(cc(C#N)c(=O)n3CCN3CCOCC3)c(=O)n2c1 28.2 µM
O=C(O)c1cc(-c2cccs2)nc2cc3c(cc12)OCCO3 25.1 µM
CC1=CN2C(=NC(=O)CC2(C)C(=O)N(CC(=O)NC2CCCC2)c2cc(C)cc(C)c2)C=C1 (stereo not given) 39.8 µM
Cc1ccc(C2N(C)c3ccccc3-c3nc4ccccc4n32)o1 (stereo not given) 39.8 µM
O=C(c1ccco1)N1CCN(C/C=C/c2ccccc2)CC1 17.8 µM

Potency, inactive:
CCOc1ccc(CN2CCN(Cc3[nH]c4ccc(OC)cc4c3C)CC2CCO)cc1 (stereo not given)
